Laboratory results reported in PubChem BioAssay AID686978 (National Center for Advancing Translational Sciences (NCATS), 2013).
In all, about 420,000 compounds went through this assay and about 64,000 (15%) were called active. Roughly 27% stayed inconclusive and do not appear here. Calls come from the whole dose curve; as a rule, active = well fitted inhibition curve with a large enough effect; inconclusive = small, poorly fitted or top-dose-only effect; inactive = flat fitted curve, though single readings scatter. Not all results are given here.

Assay: qHTS for Inhibitors of human tyrosyl-DNA phosphodiesterase 1 (TDP1): qHTS in cells in absence of CPT; note: nearly all actives have a fitted effect of over 55% in size
Conditions: DT40 Tdp1-/- hTDP1 cells, no CPT, ATP luminescence, 48 h; activity change, negative = growth inhibition: at 46.2 µM (top of the series)
Outline: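 DT40 Tdp1-/-;hTDP1 cells, no CPT (DMSO vehicle only), 400 cells/well; compounds pin-transferred; ≥48 hr, 37 °C; CellTiter-Glo 30 min RT dark, luminescence read.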
% is set by controls: 0 for no effect and ±100 for the full control effect; potency is the fitted concentration of half-maximal effect.

Compound | activity change, negative = growth inhibition | Potency
CC(C)CNC(=O)COC(=O)/C=C/c1ccccc1[N+](=O)[O-] | -0.949% (inactive) | –
Cc1ccc(CN2COc3cc(C)c4c(oc(=O)c5ccccc54)c3C2)cc1 | -25.3% (inactive) | –
O=C(CNC(=O)c1ccccc1)NCC(=O)OCc1ccc(Cl)cc1 | -13.1% (inactive) | –
CCCCN1CC(C)(C)[C@H](CC(=O)Nc2ccc(Br)cc2)C1=O | – | 16.4 µM (active)
COC(=O)[C@@H]1CC2=CC(=O)CC[C@]2(C)[C@@]23O[C@@H]2C[C@@]2(C)[C@@H](CC[C@@]24CCC(=O)O4)[C@H]13 | -25.3% (inactive) | –
Cc1ccc(C)c(NC(=O)CCC(=O)NNC(=O)c2cccs2)c1 | -1.86% (inactive) | –
O=C(N/N=C/c1ccccc1O)/C(=C/c1ccccc1)CCO | – | 5.17 µM (active)
O=C(Nc1ccccc1)O/N=C1/CCCc2occc21 | -5.58% (inactive) | –
Cc1noc(C)c1COC(=O)Cn1c(C)nc2ccccc21 | -5.16% (inactive) | –
CCN(C[C@H]1N[C@@](CC)(C(=O)OC)[C@H]2C(=O)N(Cc3ccccc3)C(=O)[C@@H]12)S(=O)(=O)c1ccc(C(F)(F)F)cc1 | – | 18.4 µM (active)
CCOc1ccccc1-n1c(SCC(=O)N2CCCC2)nnc1-c1ccoc1C | -5.39% (inactive) | –
Cc1ccc(-c2nc3ccccc3[nH]c2=O)cc1 | 8.47% (inactive) | –
Cc1onc(C(=O)Nc2ccc3c(c2)OCO3)c1[N+](=O)[O-] | -0.294% (inactive) | –
O=C(O)c1cc2ccccc2c(=O)s1 | -6.59% (inactive) | –
Cc1ccc(OCC(=O)Nc2ccc(S(=O)(=O)Nc3ccccn3)cc2)cc1 | -17.3% (inactive) | –
O=C(CNC(=O)COc1ccccc1)NCCc1ccccn1 | 5.28% (inactive) | –
CCC1CCc2c(sc(NC(C)=O)c2C#N)C1 (configuration not stated) | -4.74% (inactive) | –
CC(C(=O)O)n1cnc2sc3c(c2c1=O)CCCC3 (configuration not stated) | 7.09% (inactive) | –
CC1=C(C(=O)Nc2cc(C)ccn2)C(c2cnn(C)c2)C2=C(CC(c3ccccc3)CC2=O)N1 (configuration not stated) | -9.41% (inactive) | –
COc1ccc2oc(=O)cc(CN3CCOCC3)c2c1 | 11.8% (inactive) | –
O=c1c2ccccc2ncn1CCc1ccncc1 | 1.84% (inactive) | –
CCc1nc(C)ccc1OCC(=O)N(CC)CC | -10.2% (inactive) | –
Cc1ccn2c(=O)nc(SCC(=O)NCc3ccc(F)cc3)nc2c1 | -3.12% (inactive) | –

Compound | activity change, negative = growth inhibition | Potency
Cc1ccc2nc(C)cc(N/N=C/c3ccc(F)cc3)c2c1 | -17.5% (inactive) | –
COc1cccc(NC(=O)COC(=O)CCOc2ccccc2OC)c1 | 10.3% (inactive) | –
COc1ccc(S(=O)(=O)N2CCN(CC(=O)N3c4ccccc4CC3C)CC2)cc1OC (configuration not stated) | -5.83% (inactive) | –
O=c1[nH]c(CSc2ncc(-c3ccc(F)cc3)n2Cc2ccco2)nc2ccccc12 | – | 20.6 µM (active)
O=C(/C=C/c1ccc(Cl)cc1)N1CCN(c2ccccc2[N+](=O)[O-])CC1 | -28.2% (inactive) | –
O=C(c1snnc1-c1ccccc1)N1CCOCC1 | 7.46% (inactive) | –
Cc1ccc(CN(CC(=O)NC2CCCCC2)C(=O)c2csnn2)cc1 | -12% (inactive) | –
CCOc1ccc(S(=O)(=O)NCCC(=O)NNC(=O)c2ccc(F)cc2)cc1 | -2.59% (inactive) | –
CCOc1ccc(-n2c(SC(C)C(=O)OC)nc3c(c2=O)SCC3)cc1 (configuration not stated) | -8.8% (inactive) | –
C/C(=N\NC(=S)NC(C)C)c1ccc(C(C)(C)C)cc1 | – | 20.6 µM (active)
CCCSC(=S)NC1CCS(=O)(=O)C1 (configuration not stated) | – | 20.6 µM (active)
COc1cccc(/C=C/C(=O)Nc2ccc3c(c2)OCCO3)c1 | -13.1% (inactive) | –
COCCNC(=O)c1ccc(N2CCC3(CC2)OCCO3)c([N+](=O)[O-])c1 | 6.61% (inactive) | –
Cc1cc2c3ccccc3[nH]c(=O)n2n1 | -23.3% (inactive) | –
O=P(O)(O)C(O)c1ccc2ccccc2c1 (configuration not stated) | 8.08% (inactive) | –
CC(=O)NC(c1ccccc1)c1nc(-c2ccccc2C)cs1 (configuration not stated) | -8.95% (inactive) | –
CCOc1ccc(OCC)c(NC(=O)CCS(=O)(=O)c2ccc(C)cc2)c1 | -22.3% (inactive) | –
COc1cc(C2C(C(=O)Nc3ccc(F)cc3)=C(C)Nc3nc(CCCO)nn32)cc(OC)c1OC (configuration not stated) | -0.287% (inactive) | –
COc1ccc(S(=O)(=O)Nc2ccc(F)cc2)c(C)c1C | -21.2% (inactive) | –
Cc1ccccc1N(C(=O)CNC(=O)c1cccs1)C(C(=O)NC1CCCC1)c1ccncc1 (configuration not stated) | -4.76% (inactive) | –
Cc1ccc(NC(=O)Cc2ccc(NC(=O)N3CCCCc4ccccc43)cc2)cc1 | – | 23.1 µM (active)
CCCOC(=O)c1c(NC(=O)c2cc3nc(-c4ccc(OC)cc4)cc(C(F)(F)F)n3n2)sc2c1CCCC2 | -3.89% (inactive) | –
COc1ccc(Br)c2c1C(=O)CC2 | -9.71% (inactive) | –

Compound | activity change, negative = growth inhibition | Potency
Nc1ncnc2c1ncn2[C@@H]1O[C@H](C(=O)NS(=O)(=O)c2c(Cl)nc3sccn23)[C@@H](O)[C@H]1O | -0.108% (inactive) | –
C=CCn1c(SCc2ccc(Cl)c(Cl)c2)nnc1C(CO)NC(=O)c1ccc(OC)cc1 (configuration not stated) | – | 20.6 µM (active)
Cc1ccc2cccc(S(=O)(=O)N3CCN(c4ccccc4F)CC3)c2n1 | -22.5% (inactive) | –
COc1ccccc1N1CCN(c2ncnc3onc(-c4ccc(F)cc4)c23)CC1 | – | 18.4 µM (active)
Cc1cc(C)cc(OCC(=O)OCC(=O)NC2CCCC2)c1 | -7.14% (inactive) | –
CCCCNC(=O)C(=O)c1ccccc1NC(C)=O | -1.06% (inactive) | –
COc1cc([N+](=O)[O-])ccc1NC(=O)COC(=O)CCOc1ccc(C)cc1 | – | 6.51 µM (active)
COc1cc2c(cc1/C=C1/NC(=O)N(c3ccccc3)C1=O)OCO2 | -17.6% (inactive) | –
CCN1CCN(c2c(Cl)cccc2NC(=O)c2ccc(Br)o2)CC1 | – | 16.4 µM (active)
CCn1c(SCC(=O)Nc2ccc(Br)cc2)nc2sc3c(c2c1=O)CCN(C)C3 | -1.28% (inactive) | –
CC(Nc1ccccc1)c1cccnc1 (configuration not stated) | 4.56% (inactive) | –
N#CCCn1c(=O)c(-c2cc(F)cc(F)c2)nc2cnc(Oc3ccccc3)nc21 | -15.8% (inactive) | –
CCN(C(=O)C1CCCN(c2nc(-c3ccc(OC)cc3)no2)C1)c1ccc(OC)cc1 (configuration not stated) | – | 20.6 µM (active)
COc1ccc(NC(=O)CN(C)S(=O)(=O)c2ccccc2)cc1OC | -13.2% (inactive) | –
CC(=O)NCCC(=O)Nc1nc(-c2ccc3c(c2)OCCO3)cs1 | -6.56% (inactive) | –
Cc1ccc(C(=O)NC2CC(C)(C)NC(C)(C)C2)c(C)c1 | -20.5% (inactive) | –
Cc1cc(C(=O)OC(C)C(=O)Nc2cccc(S(=O)(=O)N3CCOCC3)c2)c(C)o1 (configuration not stated) | -31.2% (inactive) | –
Cc1ccc(Cn2cc(CN3CC(N4CCN(C)CC4)CS3(=O)=O)nn2)cc1 (configuration not stated) | -22.6% (inactive) | –
COc1ccc(Sc2nc(-c3ccccc3)ncc2OC)cc1 | -5.11% (inactive) | –
CC(=O)Nc1ccc(S(=O)(=O)Nc2ccc(N3CCOCC3)c(F)c2)cc1 | -29.2% (inactive) | –
CCCCN1C(=O)C(=O)N(CC(=O)Nc2cccc(C(C)=O)c2)C1=O | 12.5% (inactive) | –
